Results filed as inconclusive are left out. Active and inactive are the calls of the source. How the source made its calls: active means hit-call score of the fitted dose curve at least 0.9, where 1 is the maximum; inconclusive means response in the unintended direction; inactive means score below 0.9.
Key:
[1] = system: frog Estrogen Receptor (ESR2), gene 100174814; experiment: ATG_frER2_XSP1: Attagene TRANS-FACTORIAL Multi-Species (XSP1) HepG2 Assay for frog Estrogen Receptor (ESR2) (AID 2283774)
Summary of the method: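 Reporter mRNA from a multiplexed TRANS system, measured by RT-PCR with fluorescent labelling and capillary electrophoresis, 24 hours after chemical exposure. Human HepG2 liver cells carried exogenous frog ER-Gal4 chimera; medium included 3 nM 6-alpha-fluorotestosterone; increases versus DMSO analysed.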

[2] = system: zebrafish Estrogen Receptor (ESR2A), gene 317734; experiment: ATG_zfER2a_XSP1: Attagene TRANS-FACTORIAL Multi-Species (XSP1) HepG2 Assay for zebrafish Estrogen Receptor (ESR2A) (AID 2283778)
Summary of the method: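 Reporter transcripts were quantified by RT-PCR, 6-FAM labelling, HpaI digestion and capillary electrophoresis after 24 h dosing. The cells were HepG2 transiently carrying a zebrafish ER2a–Gal4 construct plus multiplexed UAS reporters; medium contained 3 nM 6-alpha-fluorotestosterone.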

[3] = target: chicken Estrogen Receptor (ESR1), ESR1 (gene 396099) (UniProt P06212); experiment: ATG_chERa_XSP1: Attagene TRANS-FACTORIAL Multi-Species (XSP1) HepG2 Assay for chicken Estrogen Receptor (ESR1) (AID 2283779)
Sequence of chicken Estrogen Receptor (ESR1), ESR1 (gene 396099) (P06212 whole entry, looked up, the tested form may be a part): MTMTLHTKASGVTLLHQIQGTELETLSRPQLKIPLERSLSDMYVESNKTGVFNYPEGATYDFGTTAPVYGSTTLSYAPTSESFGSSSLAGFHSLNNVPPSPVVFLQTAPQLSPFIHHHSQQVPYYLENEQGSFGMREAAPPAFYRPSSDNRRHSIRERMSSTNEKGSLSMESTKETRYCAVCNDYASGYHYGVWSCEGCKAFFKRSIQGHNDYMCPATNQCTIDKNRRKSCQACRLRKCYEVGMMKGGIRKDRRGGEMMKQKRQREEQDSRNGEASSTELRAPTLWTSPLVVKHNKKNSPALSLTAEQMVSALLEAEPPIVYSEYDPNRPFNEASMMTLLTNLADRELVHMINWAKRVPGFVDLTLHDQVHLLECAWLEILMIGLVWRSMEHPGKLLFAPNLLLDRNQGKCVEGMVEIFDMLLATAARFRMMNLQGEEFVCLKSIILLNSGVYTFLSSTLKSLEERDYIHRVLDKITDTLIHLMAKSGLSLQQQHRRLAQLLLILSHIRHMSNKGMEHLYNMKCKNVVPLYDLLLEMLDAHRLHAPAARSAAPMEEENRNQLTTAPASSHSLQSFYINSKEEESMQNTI
Summary of the method: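 Trans-activation of an exogenous chicken ERα–Gal4 chimera read as reporter transcript (RT-PCR, fluorescent labeling, capillary electrophoresis) after 24 h compound exposure of transfected HepG2; medium held 3 nM 6-alpha-fluorotestosterone. Positive-direction fit against DMSO.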

[4] = system: turtle Estrogen Receptor (ESR1), gene 101933533; experiment: ATG_trERa_XSP1: Attagene TRANS-FACTORIAL Multi-Species (XSP1) HepG2 Assay for turtle Estrogen Receptor (ESR1) (AID 2283781)
Summary of the method: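 Transactivation measured 24 h post-dose as reporter mRNA (RT-PCR, fluorescent capillary electrophoresis) from an NR-Gal4 turtle ER construct in HepG2. Medium included 3 nM 6-alpha-fluorotestosterone; increase over DMSO fitted.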

[5] = ATG_M_19_XSP1: Attagene TRANS-FACTORIAL Multi-Species (XSP1) HepG2 Assay for M19 Transcription Factor (Internal Marker) (AID 2283798)
Summary of the method: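 Readout is reporter mRNA induction quantified via RT-PCR, 6-FAM labeling, HpaI digestion and capillary electrophoresis, fitted in the positive direction versus DMSO baseline. Transfected HepG2 cells exposed 24 h, medium including 3 nM 6-alpha-fluorotestosterone.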

[6] = ATG_M_32_XSP1: Attagene TRANS-FACTORIAL Multi-Species (XSP1) HepG2 Assay for M32 Transcription Factor (Internal Marker) (AID 2283799)
Summary of the method: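 Reporter transcripts from the M32 internal-control unit measured by RT-PCR, FAM labelling, HpaI digestion and capillary electrophoresis after 24 h compound exposure of transfected HepG2, 3 nM 6-alpha-fluorotestosterone included; DMSO baseline, positive-direction fit.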

[7] = system: zebrafish Peroxisome Proliferator-activated Receptor gamma (PPARg), gene 557037; experiment: ATG_zfPPARg_XSP1: Attagene TRANS-FACTORIAL Multi-Species (XSP1) HepG2 Assay for zebrafish Peroxisome Proliferator-activated Receptor gamma (PPARg) (AID 2283801)
Summary of the method: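 Trans-activation readout of chimeric zebrafish PPARg–GAL4 in transiently transfected human HepG2 cells, 24 h chemical exposure (medium includes 3 nM 6-alpha-fluorotestosterone). Reporter transcripts measured by RT-PCR and capillary electrophoresis, fitted as gain over DMSO.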

[8] = system: turtle Thyroid Hormone Receptor, alpha (TRa), gene 101949057; experiment: ATG_trTRa_XSP1: Attagene TRANS-FACTORIAL Multi-Species (XSP1) HepG2 Assay for turtle Thyroid Hormone Receptor, alpha (TRa) (AID 2283806)
Summary of the method: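 After 24 h chemical exposure, reporter transcripts were measured by RT-PCR with fluorescent primer extension, HpaI digestion and capillary electrophoresis. Cells were transiently transfected HepG2 expressing exogenous NR-Gal4 chimeras; medium contained 3 nM 6-alpha-fluorotestosterone; fitted upward relative to DMSO.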

[9] = target: zebrafish Thyroid Hormone Receptor alpha (TRa), thraa (gene 30670) (UniProt Q98867); experiment: ATG_zfTRa_XSP1: Attagene TRANS-FACTORIAL Multi-Species (XSP1) HepG2 Assay for zebrafish Thyroid Hormone Receptor alpha (TRa) (AID 2283807)
Sequence of zebrafish Thyroid Hormone Receptor alpha (TRa), thraa (gene 30670) (Q98867 whole entry, looked up, the tested form may be a part): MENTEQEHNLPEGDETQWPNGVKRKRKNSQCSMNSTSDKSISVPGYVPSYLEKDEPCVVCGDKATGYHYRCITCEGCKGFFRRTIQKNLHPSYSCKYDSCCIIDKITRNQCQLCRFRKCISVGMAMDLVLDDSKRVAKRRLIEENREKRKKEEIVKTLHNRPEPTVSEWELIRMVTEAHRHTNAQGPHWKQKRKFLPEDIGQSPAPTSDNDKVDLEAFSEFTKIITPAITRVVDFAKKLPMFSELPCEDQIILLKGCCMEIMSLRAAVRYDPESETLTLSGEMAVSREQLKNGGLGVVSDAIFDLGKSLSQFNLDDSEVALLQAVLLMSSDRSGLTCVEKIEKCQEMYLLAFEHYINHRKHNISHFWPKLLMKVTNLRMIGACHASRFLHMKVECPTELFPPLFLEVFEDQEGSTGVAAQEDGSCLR
Summary of the method: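 Reporter transcripts driven by a chimeric zebrafish TRa–Gal4 protein were measured by RT-PCR with fluorescent labelling and capillary electrophoresis. These came from transiently transfected HepG2 cells after 24 h chemical exposure, with 3 nM 6-alpha-fluorotestosterone added; baseline was DMSO.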

[10] = target: chimpanzee Androgen Receptor (AR), AR (gene 747460) (UniProt O97775); experiment: NVS_NR_cAR: NovaScreen (NVS) Nuclear Receptor Binding Assay for chimpanzee Androgen Receptor (AR) (AID 2283346);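 further: radioligand displacement from AR measured by scintillation counting in a cell-free assay; a loss of bound radioligand signal versus DMSO counts as binding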
Sequence of chimpanzee Androgen Receptor (AR), AR (gene 747460) (O97775 whole entry, looked up): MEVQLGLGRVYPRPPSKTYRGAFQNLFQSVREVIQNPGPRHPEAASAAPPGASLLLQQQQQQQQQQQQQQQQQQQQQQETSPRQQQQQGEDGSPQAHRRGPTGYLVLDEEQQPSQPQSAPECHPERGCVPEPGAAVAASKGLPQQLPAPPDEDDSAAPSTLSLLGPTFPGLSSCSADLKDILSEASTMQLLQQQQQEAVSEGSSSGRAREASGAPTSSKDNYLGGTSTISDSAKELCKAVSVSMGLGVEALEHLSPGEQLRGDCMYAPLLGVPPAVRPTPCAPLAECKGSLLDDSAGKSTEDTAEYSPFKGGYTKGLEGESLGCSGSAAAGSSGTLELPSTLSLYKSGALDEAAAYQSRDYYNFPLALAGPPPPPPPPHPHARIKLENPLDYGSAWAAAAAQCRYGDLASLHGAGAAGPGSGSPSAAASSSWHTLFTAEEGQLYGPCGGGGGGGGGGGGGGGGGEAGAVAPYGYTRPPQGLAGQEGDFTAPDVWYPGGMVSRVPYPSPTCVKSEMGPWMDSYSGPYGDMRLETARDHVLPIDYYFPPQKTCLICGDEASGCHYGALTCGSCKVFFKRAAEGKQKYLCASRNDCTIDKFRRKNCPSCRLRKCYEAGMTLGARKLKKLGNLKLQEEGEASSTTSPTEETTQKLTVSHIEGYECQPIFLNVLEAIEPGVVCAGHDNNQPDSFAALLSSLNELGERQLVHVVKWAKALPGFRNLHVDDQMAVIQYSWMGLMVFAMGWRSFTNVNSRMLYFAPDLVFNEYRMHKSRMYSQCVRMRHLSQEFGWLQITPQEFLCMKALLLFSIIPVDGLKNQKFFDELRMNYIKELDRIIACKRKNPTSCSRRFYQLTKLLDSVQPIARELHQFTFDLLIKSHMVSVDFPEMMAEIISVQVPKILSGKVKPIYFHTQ
Summary of the method: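 Cell-free competition binding with insect-cell (Sf9/Sf21) extracted chimpanzee AR; scintillation signal from lysate at 72 h. Screened in duplicate at 25 uM, then concentration-response for actives; fitting relative to DMSO.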

[11] = target: human CYP19A1, CYP19A1 (gene 1588) (UniProt P11511); experiment: NVS_ADME_hCYP19A1: NovaScreen (NVS) CYP450-related Enzyme Activity (ADME) Assay for human CYP19A1 (AID 2283098);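 further: potency for inhibitors seen as loss of fluorescent enzyme signal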
Sequence of human CYP19A1, CYP19A1 (gene 1588) (P11511 whole entry, looked up): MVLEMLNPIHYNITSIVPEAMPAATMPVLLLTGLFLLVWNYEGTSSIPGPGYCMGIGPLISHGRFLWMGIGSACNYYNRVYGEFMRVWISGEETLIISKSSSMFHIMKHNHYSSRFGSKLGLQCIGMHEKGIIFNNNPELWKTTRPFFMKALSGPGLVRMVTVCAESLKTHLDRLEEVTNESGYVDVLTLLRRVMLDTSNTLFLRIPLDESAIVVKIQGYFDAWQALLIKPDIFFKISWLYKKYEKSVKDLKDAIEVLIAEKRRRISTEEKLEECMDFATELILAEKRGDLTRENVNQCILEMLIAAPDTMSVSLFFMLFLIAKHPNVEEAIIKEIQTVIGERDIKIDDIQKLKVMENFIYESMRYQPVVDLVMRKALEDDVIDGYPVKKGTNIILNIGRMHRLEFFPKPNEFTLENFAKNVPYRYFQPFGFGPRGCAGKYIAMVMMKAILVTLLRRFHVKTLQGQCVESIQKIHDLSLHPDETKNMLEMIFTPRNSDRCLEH
Summary of the method: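 Primary testing was in duplicate at a single 10 uM concentration, with actives followed up in concentration-response series. Fluorescence read-out of recombinant enzyme activity at 0.5 h, cell-free. Acetonitrile was the negative-control baseline.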

Measured: AC50

CC(C)(c1cc(Cl)c(O)c(Cl)c1)c1cc(Cl)c(O)c(Cl)c1
inactive: [5] | [6] | [7] | [8]
active: [1] 3.55 µM | [2] 2.02 µM | [3] 24.3 µM | [4] 23.9 µM | [9] 17.9 µM

CC(C)CCCCCCCOC(=O)c1ccccc1C(=O)OCCCCCCCC(C)C
inactive: [1] | [2] | [3] | [4] | [5] | [6] | [7] | [8] | [9]

CC[N+](=O)[O-]
inactive: [10]

CCOP(=O)(OCC)Oc1ccc([N+](=O)[O-])cc1
active: [11] 6.54 µM
